# Measurements: PubChem BioAssay (NCI)
# About 83,000 compounds went through this panel and 20% of them were active in at least one assay; those are over-represented in the sample as a whole.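 Compound tested at a single concentration for 48 hours in 96-well plates; a percent growth value below 10 was scored as active.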 A number with no mark means an inactive call.
# System: MDA-MB-468 breast
# Experiment: NCI-60 one-dose screen, 48 h (100 = growth as untreated, 0 = no growth, -100 = all killed)
# Details: 10 µM unless noted
row,SMILES,growth
1,CCOC(=O)C1C(=O)C=C(c2cc(OC)c(OC)c(OC)c2)CC1c1sc(N(C)Cc2ccccc2)nc1Cl (stereo not drawn),71.2%
2,CC/C(=C(/c1ccc(Cl)cc1)c1ccc(OCCCN(C)C)cc1)c1ccc(OC)cc1,51.7%
3,CC1(C)CN(Cc2ccccc2)CCN1Cc1ccccc1,106%
4,Nc1cc2c(cc1Cl)C(=O)c1ccccc1C2=O,70.2%
5,CN(Cc1cnc2nc(N)nc(N)c2n1)c1ccc(C(=O)N[C@@H](CCc2nn[nH]n2)c2nn[nH]n2)cc1,52.8%
6,CCOC(=O)/C=C(/C)Sc1cc(O)c2ccccc2c1O,29.9%
7,CC(C)C/C=C/C=C/C(=O)N[C@@H](CC(N)=O)C(=O)N[C@@H]1C(=O)N[C@H](c2ccc(O)cc2)C(=O)N[C@H](CCCN)C(=O)N[C@H]([C@@H](C)O)C(=O)N[C@H](c2ccc(O)cc2)C(=O)N[C@H](c2ccc(O)cc2)C(=O)N[C@H]([C@H](C)O)C(=O)N[C@H](Cc2ccccc2)C(=O)N[C@H](CCCN)C(=O)N[C@H](c2ccc(O[C@H]3O[C@@H](CO)[C@@H](O)[C@@H](O)[C@H]3O[C@@H]3O[C@H](CO)[C@H](O)[C@H](O)[C@@H]3O)cc2)C(=O)N[C@H]([C@H](C)O)C(=O)N[C@H](c2ccc(O)cc2)C(=O)NCC(=O)N[C@H](CC(C)C)C(=O)N[C@H](C)C(=O)N[C@H](c2ccc(O)c(Cl)c2)C(=O)O[C@@H]1C(N)=O,66.7%
8,Cc1cc(OCc2ccc(C(F)(F)F)cc2)c2c(c1)C(=O)C=C(NCCN1CCCC1)C2=O,51.3%
